According to publication PMC4336329 (PLoS ONE, 2015):
The whole screen tested about 310,000 compounds, of which about 14,000 (4.5%) showed an effect of 50% or more. The effect is printed as a negative number. The full list was thinned out, with strong results kept by preference.

target: human ether-à-go-go-related gene (hERG) potassium channel (human, UniProt Q12809); assay: primary screen, population patch clamp on CHO cells stably expressing hERG; higher = less effect of the substance
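Also: peak tail current of the secondary pulse compared with the same well before compound.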

Sequence of human ether-à-go-go-related gene (hERG) potassium channel (Q12809 whole entry, looked up): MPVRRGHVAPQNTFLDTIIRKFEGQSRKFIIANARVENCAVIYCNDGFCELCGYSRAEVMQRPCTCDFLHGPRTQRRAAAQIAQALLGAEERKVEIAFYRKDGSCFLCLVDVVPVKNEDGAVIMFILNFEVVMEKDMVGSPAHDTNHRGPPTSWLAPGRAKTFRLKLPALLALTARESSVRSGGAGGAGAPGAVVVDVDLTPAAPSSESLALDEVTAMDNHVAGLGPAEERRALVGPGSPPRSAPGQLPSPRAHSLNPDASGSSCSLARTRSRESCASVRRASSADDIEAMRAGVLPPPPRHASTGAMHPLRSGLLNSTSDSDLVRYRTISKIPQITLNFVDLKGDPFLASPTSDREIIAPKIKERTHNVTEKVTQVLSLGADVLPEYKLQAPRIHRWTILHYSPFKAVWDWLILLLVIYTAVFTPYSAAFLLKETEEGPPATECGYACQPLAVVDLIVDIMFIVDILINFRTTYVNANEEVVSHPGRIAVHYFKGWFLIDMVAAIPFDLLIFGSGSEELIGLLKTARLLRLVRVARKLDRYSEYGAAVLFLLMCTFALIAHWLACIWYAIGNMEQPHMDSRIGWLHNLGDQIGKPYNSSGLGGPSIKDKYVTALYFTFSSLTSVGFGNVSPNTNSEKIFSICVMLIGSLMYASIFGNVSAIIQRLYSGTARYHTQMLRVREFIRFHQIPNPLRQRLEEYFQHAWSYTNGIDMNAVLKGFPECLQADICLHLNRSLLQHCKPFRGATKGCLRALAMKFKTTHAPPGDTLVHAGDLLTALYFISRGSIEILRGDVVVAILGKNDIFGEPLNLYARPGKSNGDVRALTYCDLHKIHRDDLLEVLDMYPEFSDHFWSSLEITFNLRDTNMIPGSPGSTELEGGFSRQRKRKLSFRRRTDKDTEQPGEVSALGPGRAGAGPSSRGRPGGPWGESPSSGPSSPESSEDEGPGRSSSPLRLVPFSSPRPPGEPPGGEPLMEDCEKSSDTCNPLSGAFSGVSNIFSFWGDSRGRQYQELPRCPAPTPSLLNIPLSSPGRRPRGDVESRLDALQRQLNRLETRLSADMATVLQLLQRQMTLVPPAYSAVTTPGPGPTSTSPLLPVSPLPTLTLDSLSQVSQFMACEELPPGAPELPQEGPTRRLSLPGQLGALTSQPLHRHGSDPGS

| SMILES | hERG current change (%, negative = inhibition) at 10uM |
| --- | --- |
| COc1ccc(NC(=O)/C(C#N)=C\c2cc(C)n(-c3ccc(Oc4ccc([N+](=O)[O-])cn4)cc3)c2C)cc1 | 10.8% |
| O=C(c1ccc(F)cc1)N1CCN2C(=O)c3ccccc3C12c1ccccc1 (stereo not shown) | -31.5% |
| Cc1ccc(OCc2cc(C(=O)N3CCCCCCC3)no2)cc1C | 3.22% |
| C[C@H](NC(=O)c1ccccc1Cl)C(=O)OCc1cn2cc(Cl)ccc2n1 | -7.08% |
| CN1CCC(N(C)C(=O)c2cc(-c3ccccc3Cl)nc3ccccc23)CC1.Cl | -84.3% |
| O=C(N[C@H]1CCC(=O)N(CCSc2ccc(Br)cc2)CC1)OCc1ccccc1 | -29.2% |
| CC(C)c1ccccc1OCCCN1CCCC1.O=C(O)C(=O)O | -33.1% |
| Cl.O=C(COc1ccc(Cl)cc1)N1CCN(Cc2ccc3c(c2)OCO3)CC1 | -48.2% |
| C=CCNc1nc2c(c(=O)[nH]c(=O)n2C)n1CCCCC | -12.1% |
| CC(OC(=O)CSc1ccc([N+](=O)[O-])cc1)C(=O)NC1CC1 (stereo not shown) | -14.7% |
| O=C(NC1CCCc2ccccc21)c1cncc(Br)c1 (stereo not shown) | 8.69% |
| CCOc1ccc(N2C(=O)CC(N3CCc4ccccc43)C2=O)cc1 (stereo not shown) | -3.24% |
| CCn1c(SCC(=O)NCCc2ccc(F)cc2)nnc1-c1cccs1 | -61.9% |
| CC(C)CC(=O)N1CCN(C(=O)c2cccc(F)c2)CC1 | 0.0457% |
| Brc1ccc2ncnc(NCc3cccnc3)c2c1 | -60.2% |
| CCCN(Cc1nnc(-c2ccccc2Cl)o1)C(=O)COc1ccc(Cl)cc1 | -60.5% |
| Br.N=c1n(CC(=O)c2cccs2)c2ccccc2n1Cc1ccccc1 | -48% |
| Cc1cc(C)c(S(=O)(=O)NCC2CCC(C(=O)NCCCN3CCC(C)CC3)CC2)c(C)c1 (stereo not shown) | -77.2% |
| CCc1ccccc1N1C(=O)C2CC=CCC2C1=O (stereo not shown) | -6.41% |
| CCOC(=O)C1CCN(S(=O)(=O)c2ccc(OCC(=O)OC)cc2)CC1 | -9.54% |
| COc1ccc(CC(=O)N2CC(C)CC(C)C2)cc1OC (stereo not shown) | 5.21% |
| O=C(c1cnc2n(c1=O)CCS2)N1CCN(C(c2ccccc2)c2ccc(Cl)cc2)CC1 (stereo not shown) | -52.4% |
| CCc1ccccc1NC(=O)C1CCN(C(=O)c2cccs2)CC1 | -24.3% |
| CCN(CC)CCCNC(=O)Cn1cnc2sc(C)c(S(=O)(=O)N3CCC(C)CC3)c2c1=O | 11.1% |
| O=C(NC1CC2CCCC(C1)N2S(=O)(=O)c1ccccc1)C1CCCCC1 (stereo not shown) | -2.61% |
| COCCn1nnnc1C(c1ccc(OC)cc1OC)N1CCN(c2ccccc2)CC1 (stereo not shown) | -70.8% |
| CC(=O)Nc1ccc(Nc2ccc3c4c(cc(=O)n3C)-c3ccccc3C(=O)c24)cc1 | 9.74% |
| CCn1cc(CN2CCc3c([nH]c4ccccc34)C2c2ccc(F)c(OC)c2)c(C)n1 (stereo not shown) | 6.94% |

| SMILES | hERG current change (%, negative = inhibition) at 10uM |
| --- | --- |
| CN(CC(=O)Nc1cccc(F)c1)C(=O)/C=C/c1ccc2ccccc2n1 | 7.19% |
| COc1ccc(CNC(=O)CCC(=O)N2CCN(C(C)=O)CC2)cc1 | 14.3% |
| S=C(N/N=C/c1ccc2ncccc2c1)Nc1ccccc1 | 63.6% |
| NNC(=O)CN1C(c2ccc(Br)cc2)=Nc2ccc(Br)cc2C1c1ccccc1 (stereo not shown) | -30.8% |
| CS(=O)(=O)Nc1ccc(C2=NN(S(C)(=O)=O)C(c3ccc4nccnc4c3)C2)cc1 (stereo not shown) | -32.8% |
| O=C(NCS(=O)(=O)c1ccccc1)c1ccccc1 | -0.415% |
| CCN(CC)CC(O)CN1c2ccccc2Sc2ccccc21 (stereo not shown) | -25% |
| COc1ccc(C(=O)OCC(=O)NC(C)CCc2ccccc2)cc1OC (stereo not shown) | 0.524% |
| CCn1cc(C(=O)NCc2cccs2)c(=O)c2cc(S(=O)(=O)N3CCOCC3)ccc21 | -20.3% |
| O=C(NCCCN1CCc2ccccc2C1)C1CCN(S(=O)(=O)N2CCCC2)CC1 | -2.78% |
| CSc1ncccc1C(=O)Nc1ccc(S(=O)(=O)NC2=NCCCCC2)cc1 | 7.85% |
| CC(C)CCn1c(SCCN2CCOCC2)nc2c1c(=O)[nH]c(=O)n2C | -17.7% |
| O=C(Nc1nccs1)c1ccccn1 | -3.04% |
| COc1ccc(C(=O)N2CCN(C3CCN(Cc4ccccc4)CC3)CC2)cc1OC | -42.8% |
| O=C(COC(=O)CNS(=O)(=O)c1ccccc1)NC12CC3CC(CC(C3)C1)C2 | -18% |
| CCc1ccc(N2CC(C(=O)OCC(=O)Nc3ccc(C(C)=O)cc3)CC2=O)cc1 (stereo not shown) | -19.1% |
| CCOC(=O)N1CCC(N2Cc3cccc(C(=O)Nc4ccc(OCC)cc4)c3C2=O)CC1 | 9.07% |
| CCC(C)NC(=O)Cn1nc(C(F)(F)F)c2c1CCC2 (stereo not shown) | 1.83% |
| CC1CCN(c2cc(N3CCC(C)CC3)c([N+](=O)[O-])cc2/C=C(\C#N)c2nn(-c3ccccc3)c(N)c2C#N)CC1 | -10.2% |
| O=C(CN1CCN(Cc2ccc(F)cc2)CC1)Nc1ccccc1F | -35.2% |
| c1ccc(SCc2cn3cccnc3n2)nc1 | 15.1% |
| Cc1cccc(OCC(=O)NCc2ccccc2)c1 | 13.6% |
| CCOc1cccc(CN2CCC(n3nccc3NC(=O)C3CCCC3)CC2)c1 | -55.3% |
| C=CCn1c(=O)c(C(=O)NCc2ccccc2)c(O)c2ccccc21 | 15.4% |
| O=C(OCC(=O)N1CCCC1=O)c1nc(Cl)c(Cl)c(Cl)c1Cl | -60.4% |
| N#Cc1cc2ccccc2nc1SCC(=O)Nc1ccc(S(=O)(=O)N2CCCC2)cc1 | 6.03% |
| O=C(c1ccc(Cl)c(Cl)c1)c1cc(-c2ccccn2)c(N2CCOCC2)s1 | -29.1% |
